Bioassay records: PubChem BioAssay, National Center for Advancing Translational Sciences (NCATS)
Compounds with a hit are over-represented: about 17% of the library has one in this group of screens.
DT40 TDP1 no CPT = qHTS for Inhibitors of human tyrosyl-DNA phosphodiesterase 1 (TDP1): qHTS in cells in absence of CPT; DT40 Tdp1-/- hTDP1 cells, no CPT, ATP luminescence, 48 h; Potency, µM (doses to about 46.2 µM), without a hit: at the top dose activity change, negative = growth inhibition, hits mostly inhibitors; actives 15% (n = 420,000); also: % is scaled to controls: 0 for no effect and ±100 for the full control effect; nearly all actives have a fitted effect of over 55% in size
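Luminescent ATP content (CellTiter-Glo) served as the growth readout. Knockout chicken DT40 cells expressing human TDP1 were exposed to compounds without camptothecin for a minimum 48 hr at 37 °C.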
ClpP mod = qHTS Assay for Activators of ClpP; ATP-dependent Clp protease proteolytic subunit (Bacillus subtilis (strain 168)), P80244; purified B. subtilis ClpP, FRET peptide cleavage, 20 min; Potency, µM (highest dose often 57.5 µM), without a hit: top-dose activity change, negative = active; actives 1.9% (n = 340,000); AID 651965, 2013; active = well fitted falling curve with a large enough effect; inconclusive = small, poorly fitted or top-dose-only effect; inactive = no such curve, though single readings can be large or run the other way; also: the source files actives as falling curves though it sought activators and does not explain the sign; nearly all actives have a fitted effect of over 65% in size
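Buffer: 100 mM Tris/HCl pH8, 100 mM KCl, 0.05% low protease BSA, 2.5% glycerol, 0.01% Tween-20. ClpP 10 microg/mL final; 20 min RT; delta FRET normalized to ADEP and DMSO controls.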
DT40 TDP1 CPT = growth inhibition of DT40 Tdp1-/-;hTDP1 cells with camptothecin (screen for TDP1 inhibitors) | AID 686979 | actives 12% (n = 420,000) | Potency, µM (top dose mostly 46.2 µM), inactives show top-dose activity change, negative = growth inhibition, hits mostly inhibitors | chicken DT40 Tdp1-/-;hTDP1 cells + 20 nM CPT, ATP luminescence, 48 h; also: % is scaled to controls: 0 for no effect and ±100 for the full control effect; nearly all actives have a fitted effect of over 55% in size
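Chicken DT40 Tdp1-/- cells complemented with human TDP1, 400 cells/well, exposed to compounds plus 20 nM camptothecin for at least 48 h at 37 C; viability read as ATP content by CellTiter-Glo luminescence.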
TDP1 block = inhibitors of human tyrosyl-DNA phosphodiesterase TDP1 | Q9NUW8 | recombinant TDP1, AlphaScreen DNA substrate cleavage | Potency, µM (top dose mostly 130 µM), inactives show top-dose activity change, negative = inhibition, usual class: inhibitors | actives 0.28% (n = 350,000) | AID 485290; also: % is scaled to controls: 0 for no effect and ±100 for the full control effect; nearly all actives have a fitted effect of over 40% in size
Target sequence (Q9NUW8 whole entry, looked up): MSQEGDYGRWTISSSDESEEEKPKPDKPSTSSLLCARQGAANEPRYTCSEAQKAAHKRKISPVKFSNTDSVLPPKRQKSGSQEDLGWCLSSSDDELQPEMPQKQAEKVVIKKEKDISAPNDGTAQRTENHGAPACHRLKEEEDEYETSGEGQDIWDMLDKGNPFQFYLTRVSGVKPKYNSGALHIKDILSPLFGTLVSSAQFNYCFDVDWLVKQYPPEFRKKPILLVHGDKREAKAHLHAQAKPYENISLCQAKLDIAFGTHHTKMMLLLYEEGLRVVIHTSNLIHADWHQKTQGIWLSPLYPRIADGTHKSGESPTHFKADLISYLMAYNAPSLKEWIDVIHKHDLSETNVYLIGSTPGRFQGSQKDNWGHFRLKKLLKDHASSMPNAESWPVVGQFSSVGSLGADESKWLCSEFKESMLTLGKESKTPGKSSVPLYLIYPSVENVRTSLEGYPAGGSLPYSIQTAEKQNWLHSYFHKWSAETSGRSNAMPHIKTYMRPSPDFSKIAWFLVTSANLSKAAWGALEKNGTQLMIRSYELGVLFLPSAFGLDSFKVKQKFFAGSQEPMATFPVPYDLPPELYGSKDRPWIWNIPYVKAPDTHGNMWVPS
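Recombinant E. coli-expressed Tdp1 (1 nM) preincubated with compound 15 min at RT, then 5'-biotin/3'-phosphotyrosine-FITC DNA substrate (15 nM) added for 5 min. AlphaScreen beads (10 ug/ml) added, 10 min RT; tyrosine-FITC cleavage read as signal loss.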
The depositor's hits bear a star; ? = inconclusive; · = no result given; ! = not confirmed by another sample; [ ] = remark or other dose. Unless noted, calls follow the shape of the dose curve; as a rule, active = well fitted curve in the direction sought with a large enough effect; inconclusive = small, poorly fitted or top-dose-only effect, or another doubt; inactive = no such curve, though single readings can be large; an effect the other way counts as inactive or inconclusive. Potency is read from the fitted curve at half-maximal effect.

SMILES | DT40 TDP1 no CPT | ClpP mod | DT40 TDP1 CPT | TDP1 block
Cc1sc2nc(C3CC3)nc(N3CCN(C(=O)c4ccc(F)cc4)CC3)c2c1C | 23µM* | · | ? | ·
O=C(NC1CCCCC1)N1CCN(C(c2ccccc2)c2ccccc2)CC1 | 16µM* | 0% | 10µM* | 7%
Cc1ccc2oc3c(c(=O)c2c1)C(c1cccc(Br)c1)N(Cc1ccco1)C3=O (centres undefined) | 21µM* | 0% | ? | 2%
CCOc1cc(C=O)ccc1OCCCN1C(=O)NC(C)(C)C1=O | 14% | -9% | -18% | 2%
Cc1nc(-c2cccc(S(=O)(=O)N3CC(C)CC(C)C3)c2)cs1 (centres undefined) | 13µM* | 1% | ? | 3%
Cc1cccc(C(=O)NCC(=O)OCc2cc(=O)n3ccsc3n2)c1 | 4% | ? | 4% | ·
O=C(Nc1nc(-c2cc3ccccc3oc2=O)cs1)c1ccc(Br)o1 | -25% | -29% | -16% | ?
C[C@@H]1CN([C@@H](C)CO)C(=O)CCCn2nncc2CO[C@H]1CN(C)S(=O)(=O)c1ccc(-n2cccn2)cc1 | -8% | -1% | 1% | ·
COc1ccc(NC(=O)CC2C(=O)N(c3cccc(OC)c3)C(=O)N2Cc2ccco2)cc1 (centres undefined) | -18% | -1% | -8% | 9%
Cc1ccc(-c2cc3c(n2-c2ccccc2F)CC(C)(C)CC3=O)cc1 | 13µM* | -9% | 18µM* | 9%
Cc1ccnc(NC(=O)C(Cc2ccccc2)NC(=O)c2ccccc2)c1 (centres undefined) | 16µM* | 0% | ? | 1%
CCN1C(=O)C(O)(C2COC(C)(C)CC2=O)c2cc(Br)ccc21 (centres undefined) | 1.2µM* | 0% | 1.3µM* | 2%
O=C(c1ccccc1)N1CCC(CC2CC(c3cccc(Br)c3)=NO2)(C(=O)NCC2CCCCC2)CC1 (centres undefined) | ? | -1% | ? | ·
Cc1ccc(F)c(S(=O)(=O)NC(=O)C2(C)CCN2C(=O)Cc2ccccc2)c1 (centres undefined) | 8% | -2% | 10% | ·
CN(C1CCCCC1)S(=O)(=O)c1ccc(S(=O)(=O)N(CC(=O)Nc2ccccc2)C2CC2)cc1 | 23µM* | -6% | ? | -9%
Cc1cc2cc(C(c3nnnn3Cc3ccco3)N3CCc4ccccc43)c(=O)[nH]c2cc1C (centres undefined) | ? | -13% | ? | -4%
CCOC(=O)c1nc(Nc2cc(C)cc(C)c2)c2ccccc2n1 | 21µM* | · | 18µM* | 4%
N#C/C(=C\c1ccc([N+](=O)[O-])o1)C(=O)Nc1ccc(F)cc1 | 2.3µM* | · | 1.3µM* | 6%
O=C(NC1CCN(Cc2ccccc2)CC1)c1ccccc1OCc1ccccc1 | 7.3µM* | -3% | ? | ·
CC1CN(C(=O)N2CCC(C(=O)NCCCc3ccccc3)CC2)c2cc(Cl)ccc2O1 (centres undefined) | 13µM* | -2% | 18µM* | 1%
COc1ccc(NC(=O)C2CC23CCN(Cc2cccc4ncccc24)CC3)cc1Cl (centres undefined) | ? | · | -29% | ·
Cc1cnc(C)cn1 | -2% | -1% | -26% | ·
COc1ccccc1CNC(=O)c1ccc2nc(-c3ccccc3)c(-c3ccccc3)nc2c1 | 18µM* | ? | ? | 3%
Cc1ccc(NC(=O)NNC(=O)CN2C(=O)COc3ccccc32)cc1 | 18% | · | -1% | ?
CN(C)c1ccnc2sc3c(SCc4ccc(Cl)cc4)ncnc3c12 | 13µM* | -28% | 16µM* | 3%
SMILES | DT40 TDP1 no CPT | ClpP mod | DT40 TDP1 CPT | TDP1 block
CS(=O)(=O)N1CCC[C@@]2(CCN(c3ccccc3)C2)C1 | ? | · | -5% | ·
COc1ccccc1N(CC(=O)N1CCCC1)S(=O)(=O)c1cc([N+](=O)[O-])ccc1Cl | ? | 0% | 16µM* | 3%
Cn1c(C(=O)N2CCCC(C(=O)N3CCN(C(=O)c4ccco4)CC3)C2)cc2sccc21 (centres undefined) | ? | -2% | 15µM* | 3%
CCOc1ccccc1CNC(=O)c1ccc2c(c1)sc1nc(-c3cccc(OC)c3)cn12 | 8.2µM* | 4% | 8.2µM* | 5%
COc1ccc(OC)c(CN2C(=O)c3ccccc3C2c2nnnn2C2CCCC2)c1 (centres undefined) | 16µM* | 0% | ? | ·
O=C(C1CCCN(c2ncnc3c2nc2n3CCCCC2)C1)N1CCN(c2ccccc2)CC1 (centres undefined) | 2.1µM* | 2% | ? | 6%
CC(C)c1cc(C(=O)Nc2sc3c(c2C#N)CCC3)no1 | 23µM* | 0% | ? | 7%
CC(=O)c1ccc(S(=O)(=O)N(C)CCCC(=O)NCc2ccc3c(c2)OCO3)cc1 | ? | 1% | -18% | 11%
CCOC(=O)N(C)C[C@H]1OCc2cnnn2CCCC(=O)N([C@@H](C)CO)C[C@H]1C | -21% | -1% | 6% | ·
Cc1ccc(-n2c(N)c(C(=O)Nc3ccccc3F)sc2=S)cc1C | -14% | 1% | ? | 7%
Cc1cc(C)cc(N=Cc2[nH]c3ccc(Br)c(Cl)c3c2O)c1 | ? | -1% | 16µM* | 1%
COc1ccc(NC(=O)N2CC3(CCN(C(=O)c4ccco4)CC3)C2)cc1 | -1% | · | 14% | ·
Cc1nn(C)c(C(=O)Sc2ccccc2)c1[N+](=O)[O-] | 23µM* | · | ? | ·
O=C1CC(Cc2ccc(Cl)cc2)C(=O)N1c1ccncc1 (centres undefined) | -17% | -1% | -22% | 2%
CC(C)NC(=O)Nc1ccc2c(c1)C(=O)N([C@@H](C)CO)C[C@H](C)[C@H](CN(C)S(=O)(=O)c1ccccc1)OCCCC[C@H](C)O2 | 12µM* | -6% | 18µM* | ·
COc1ccc(-c2nc(C(N)=O)c3[nH]c(=O)n(-c4ccccc4OC)c3n2)c(OC)c1 | 16µM* | -22% | ? | 4%
O=C(O)CN1C(=O)/C(=C/c2ccc(-c3cccc(Cl)c3)o2)SC1=S | · | · | · | 5%
COc1cccc2c1c(NC(=O)Nc1ccc(F)cc1F)nn2C | 3% | · | 0% | 0%
Cc1ccc(S(=O)(=O)NN=Cc2ccccc2Cl)cc1 | ? | 0% | 23µM* | ·
Cc1ccc(CNC(=O)CNS(=O)(=O)c2cccs2)cc1 | -12% | -5% | -3% | -3%
CCNC(=O)C1(C)CCN1Cc1cc(-c2ccccc2)n(C)n1 (centres undefined) | ? | 1% | ? | ·
CCCC(=O)NC(c1ccccc1OC)c1ccc2cccnc2c1O (centres undefined) | 4.1µM* | · | 4.1µM* | 7%
O=S1(=O)N[C@@H](Cc2ccccc2)COc2cc(N3CCC[C@@H]3CO)ccc21 | 16µM* | -1% | ? | ·
COC(=O)c1ccc(NC(=O)c2ccc3c(c2)NC(=O)C2CCCN32)cc1 (centres undefined) | · | · | · | -16%
COC[C@H]1O[C@@H](c2c(OC)cc(OC)cc2OC)[C@H](OC)[C@@H](OC)[C@@H]1OC | · | · | · | 2%
